Reference: PubChem BioAssay (NCI)
About 79,000 compounds went through this panel and 15% of them were active in at least one assay; those are over-represented in the sample as a whole. Active and inactive are the calls of the source. Cut-off read from the data, not from the text of the source: active = growth inhibition above about 70%; inactive = the rest.

Tests used:
[1] = NCI Yeast Anticancer Drug Screen. Data for the sgs1 strain (AID 173);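 note: 0% = growth of vehicle-only control cultures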; details: S. cerevisiae sgs1 mutant, active compounds read high
How it was run: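 Screen format: yeast with repair or checkpoint alterations, compound exposure, growth read relative to vehicle.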

[2] = NCI Yeast Anticancer Drug Screen. Data for the mlh1 rad18 strain (AID 175); details: S. cerevisiae mlh1 rad18 strain growth inhibition, active compounds read high
How it was run: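 Vehicle-treated cultures served as the reference for growth inhibition in a yeast strain carrying DNA damage repair alterations exposed to each compound.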

[3] = NCI Yeast Anticancer Drug Screen. Data for the rad18 strain (AID 177); details: S. cerevisiae rad18 mutant growth inhibition, active compounds read high
How it was run: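 Test articles were incubated with altered yeast defective in DNA damage repair. Results are given as inhibition of growth versus vehicle.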

[4] = NCI Yeast Anticancer Drug Screen. Data for the rad52 strain (AID 147);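 note: 0% = growth of vehicle-treated control cultures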; details: S. cerevisiae rad52 mutant growth inhibition, active compounds read high
How it was run: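 Vehicle-treated cultures served as the reference for growth inhibition of compound-exposed yeast bearing a DNA repair mutation.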

[5] = NCI Yeast Anticancer Drug Screen. Data for the rad50EPP+ strain (AID 151);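 note: 0% = growth of vehicle-treated control cultures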; details: S. cerevisiae rad50 mutant strain, active compounds read high
How it was run: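 In this screen, rad50EPP+ yeast were exposed to compounds. Growth inhibition was scored against vehicle-treated controls.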

[6] = NCI Yeast Anticancer Drug Screen. Data for the rad50 strain (AID 155);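 note: 0% = growth of vehicle-only cultures of the same strain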; details: S. cerevisiae rad50 strain growth inhibition, active compounds read high
How it was run: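 Inhibition values express reduced yeast growth in compound-treated cultures relative to vehicle-treated controls.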

[7] = NCI Yeast Anticancer Drug Screen. Data for the mec2-1 strain (AID 157); details: S. cerevisiae mec2-1 strain, active compounds read high
How it was run: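 Vehicle-treated cultures served as reference for growth inhibition of compound-exposed mec2-1 yeast.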

[8] = NCI Yeast Anticancer Drug Screen. Data for the rad14 strain (AID 159);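 note: 0% = growth of vehicle-treated control cultures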; details: S. cerevisiae rad14 strain growth inhibition, active compounds read high
How it was run: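 A mutant yeast strain defective in DNA damage repair is treated with compound; inhibition of its growth is scored against untreated, vehicle-exposed cultures.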

[9] = NCI Yeast Anticancer Drug Screen. Data for the sgs1 mgt1 strain (AID 161);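 note: 0% = growth of cultures given vehicle only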; details: S. cerevisiae sgs1 mgt1 strain, active compounds read high
How it was run: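 Inhibition of yeast growth, normalised to vehicle-treated controls, is reported for a strain bearing genetic alterations in DNA damage repair.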

[10] = NCI Yeast Anticancer Drug Screen. Data for the CLN2oe strain (AID 163);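 note: 0% = growth of vehicle-only control cultures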; details: S. cerevisiae CLN2oe strain, active compounds read high
How it was run: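 Inhibition relative to vehicle-treated yeast is reported. Cells: strain with genetic alteration in cell-cycle control, grown with compound.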

[11] = NCI Yeast Anticancer Drug Screen. Data for the cln2 rad14 strain (AID 165);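 note: 0% = growth equal to vehicle treated cultures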; details: S. cerevisiae cln2 rad14 strain, active compounds read high
How it was run: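 Each compound was tested on cln2 rad14 yeast. Inhibition of growth was calculated against vehicle-exposed controls.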

[12] = NCI Yeast Anticancer Drug Screen. Data for the bub3 strain (AID 167); details: S. cerevisiae bub3 mutant strain, active compounds read high
How it was run: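 Steps: expose the mutant yeast strain to compound; grow alongside vehicle-treated cultures; measure growth; express inhibition against the vehicle cultures.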

[13] = NCI Yeast Anticancer Drug Screen. Data for the wt2 strain (AID 169);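 note: 0% = growth of vehicle-treated yeast cultures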; details: S. cerevisiae wt2 strain growth inhibition, active compounds read high
How it was run: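 Inhibition of yeast growth was determined after compound treatment, normalised to controls receiving only vehicle.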

[14] = NCI Yeast Anticancer Drug Screen. Data for the mlh1 strain (AID 171);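 note: 0% = growth of vehicle-treated control cultures of the same strain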; details: S. cerevisiae mlh1 strain growth inhibition, active compounds read high
How it was run: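 Vehicle-normalised growth inhibition of a repair- or checkpoint-altered yeast strain following compound treatment.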

[15] = at 5.0 µM (retest, dose inferred, filed as 0.5)
[16] = at 50.0 µM (retest, dose inferred, filed as 5.0)

Measured: growth inhibition

Nc1nc(N)c2c(n1)CCC(S(=O)(=O)c1ccc3ccccc3c1)C2 (stereo unspecified)
inactive: [1]; at 1.2 µM 16% | [1]; at 3.7 µM 45% | [1]; at 11.0 µM 55% | [1]; at 33.0 µM 56% | [1]; at 100.0 µM 44% | [2]; [15] 48% | [2]; [16] 54% | [2]; at 50.0 µM 13.6% | [3]; at 1.2 µM 7% | [3]; at 3.7 µM 1% | [3]; at 11.0 µM 8% | [3]; at 33.0 µM 20% | [3]; at 100.0 µM 22%

Cc1ccc(S(=O)(=O)N(C)c2ccc(Cl)cc2C2=NCCc3ccccc32)cc1
inactive: [4]; at 1.2 µM 2% | [4]; at 3.7 µM -8% | [4]; at 11.0 µM -6% | [4]; at 33.0 µM 3% | [5]; at 1.2 µM -8% | [5]; at 3.7 µM -9% | [5]; at 11.0 µM -14% | [5]; at 33.0 µM -9% | [5]; at 100.0 µM -8% | [6]; at 1.2 µM 0% | [6]; at 3.7 µM 5% | [6]; [15] 47% | [6]; at 11.0 µM 11% | [6]; at 33.0 µM 3% | [6]; [16] 56% | [7]; at 1.2 µM -7% | [7]; at 3.7 µM -26% | [7]; [15] 39% | [7]; at 11.0 µM -18% | [7]; at 33.0 µM -3% | [7]; [16] 61% | [8]; at 1.2 µM -23% | [8]; at 3.7 µM -40% | [8]; at 11.0 µM -28% | [8]; at 33.0 µM -15% | [9]; [15] 7% | [10]; at 1.2 µM 15% | [10]; at 3.7 µM 2% | [10]; at 11.0 µM 18% | [10]; at 33.0 µM 9% | [11]; [15] 51% | [12]; at 1.2 µM -16% | [12]; at 3.7 µM -9% | [12]; [15] 52% | [12]; at 11.0 µM 1% | [12]; at 33.0 µM 7% | [13]; at 1.2 µM -25% | [13]; at 3.7 µM -40% | [13]; at 11.0 µM -19% | [13]; at 33.0 µM 6% | [14]; at 1.2 µM -21% | [14]; at 3.7 µM -21% | [14]; at 11.0 µM -17% | [14]; at 33.0 µM 14% | [1]; at 1.2 µM -15% | [1]; at 3.7 µM -20% | [1]; at 11.0 µM -11% | [1]; at 33.0 µM 6% | [2]; [15] 45% | [2]; [16] 55% | [3]; at 1.2 µM -13% | [3]; at 3.7 µM -12% | [3]; at 11.0 µM -18% | [3]; at 33.0 µM -11%
active: [4]; at 100.0 µM 95% | [6]; at 50.0 µM 89% | [6]; at 100.0 µM 94% | [7]; at 50.0 µM 91.7% | [7]; at 100.0 µM 95% | [8]; at 100.0 µM 94% | [9]; [16] 94% | [9]; at 50.0 µM 93.1% | [10]; at 100.0 µM 96% | [11]; [16] 98% | [11]; at 50.0 µM 90% | [12]; [16] 95% | [12]; at 50.0 µM 91.6% | [12]; at 100.0 µM 95% | [13]; at 100.0 µM 94% | [14]; at 100.0 µM 96% | [1]; at 100.0 µM 93% | [2]; at 50.0 µM 90.4% | [3]; at 100.0 µM 94%
